Data taken from the supplement of paper PMC7156485.
± gives the standard deviation of the averaged measurements.

What was measured:
Conditions in all cases: concentration: 10 µM; 24 h
HCC1569 [1] = test: cell number relative to DMSO (% of DMSO); higher = more cells (less growth inhibition / toxicity)
Summary of the method: (§1)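 H1.0 nuclear intensity or cell number is expressed as percent of the plate control, with the median of replicates taken. HCC1569 and TDF cells were treated with compounds at 10 µM for 24 h at 37 °C, in triplicate, then fixed and immunostained for H1.0 with DAPI as a nuclear stain. HCC1569 values were smoothed to correct for positional effects.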

TDF [2] = test: as above
Summary of the method: as §1

TDF [3] = test: H1.0 immunofluorescence intensity relative to DMSO (% of DMSO); higher = stronger H1.0 induction, active = 120 or more
Summary of the method: as §1

HCC1569 [4] = test: H1.0 immunofluorescence intensity relative to DMSO (% of DMSO); higher = stronger H1.0 induction, active = 140 or more
Summary of the method: as §1
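For H1.0 immunofluorescence intensity relative to DMSO in this document: TDF is a line of transformed human dermal fibroblasts of mesenchymal origin.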
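For cell number relative to DMSO in this document: TDF denotes transformed human dermal fibroblasts of mesenchymal origin.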

| SMILES | cell number (HCC1569 [1]) | cell number (TDF [2]) | H1.0 immunofluorescence intensity (TDF [3]) | H1.0 immunofluorescence intensity (HCC1569 [4]) |
| --- | --- | --- | --- | --- |
| COc1ccc(C(=O)Nc2sc3c(c2C(N)=O)CCCC3)cc1OC | 98.8 | 109 | 94.4 (inactive) | 121 (inactive) |
| OC1C=CC(Br)C(O)C1O (mixture of isomers) [6-Bromo-4-cyclohexene-1,2,3-triol Mixed Isomers] | 99.9 | 105 | 97.5 (inactive) | 112 (inactive) |
| CCCCCC=CCC=CCCCCCCCCC(=O)O [10(Z),13(Z)-Nonadecadienoic acid] | 98.3 | 96.2 | 109 (inactive) | 103 (inactive) |
| O=C1Nc2cc(Br)ccc2C1=C1N=c2ccccc2=C1NO [(2'Z,3'E)-6-Bromoindirubin-3'-oxime] | 54.7 | 61.4 | 118 (inactive) | 171 (active) |
| CCCCCC1OC1CC=CCC=CCC=CCCCC(=O)O (stereo not drawn) [14,15-Epoxyeicosatrienoic acid] | 103 | 112 | 103 (inactive) | 94.8 (inactive) |
| CCCCCCCCC=CCCCCCCCCCC(=O)O [11(E)-Eicosenoic acid] | 102 | 101 | 101 (inactive) | 102 (inactive) |
| Nc1ncnc2n[nH]c(Nc3ccc(F)cc3)c12 | 95.7 | 102 | 90.1 (inactive) | 118 (inactive) |
| CC1=C(CC(=O)O)c2cc(F)ccc2C1=Cc1ccc(S(C)(=O)=O)cc1 [Sulindac sulfone] | 104 | 117 | 100 (inactive) | 103 (inactive) |
| NCCS(=O)(=O)O [Taurine] | 98.1 | 112 | 96.4 (inactive) | 98.7 (inactive) |
| O=C(CCCN1CCN(c2ccccn2)CC1)c1ccc(F)cc1 [Azaperone] | 98.6 | 112 | 96.7 (inactive) | 103 (inactive) |
| CCCCCCCCCCCCCCCCCC(=O)OC(CC(=O)O)C[N+](C)(C)C.[Cl-] (racemic) [DL-Stearoylcarnitine chloride] | 101 | 84.3 | 136 (active) | 114 (inactive) |
| CN1C(CC(=O)c2ccccc2)CCCC1CC(O)c1ccccc1 (stereo not drawn) [Lobeline] | 103 | 102 | 94.9 (inactive) | 99.8 (inactive) |
| CN1CC(O)C(O)C(O)C1CO (stereo not drawn) [N-Methyl-1-deoxynojirimycin] | 53 | 57 | 109 (inactive) | 185 (active) |
| CCCCCCCCCCCC=CCCCCCC(=O)O [7(Z)-Nonadecenoic acid] | 97.8 | 104 | 101 (inactive) | 96.9 (inactive) |
| Cc1cc(N)c2ccccc2[n+]1CCCCCCCCCC[n+]1c(C)cc(N)c2ccccc21.[Cl-].[Cl-] [Dequalinium dichloride] | 74.8 | 64.1 | 102 (inactive) | 123 (inactive) |
| CCC=CCC=CCC=CCC=CCC=CCCCCCC(=O)O [Docosapentaenoic acid] | 100.4 ± 0.68 | 97.7 ± 1.7 | 101 (inactive) | 103 (inactive) |
| O=c1[nH]c(=O)n(C2CC(O)C(CO)O2)cc1I (stereo not drawn) [Idoxuridine] | 103 | 100 | 92.2 (inactive) | 121 (inactive) |
| NS(=O)(=O)c1cccc2c1c([N+](=O)[O-])cc1nc([O-])c([O-])nc12.[Na+].[Na+] [NBQX disodium] | 104 | 103 | 93.8 (inactive) | 91.8 (inactive) |
| CCCCCC=CCC=CCCCCCCCC(=O)O [Linoleic acid] | 102 | 101 | 105 (inactive) | 99.3 (inactive) |
| O=C(Nc1cccc(Nc2ncc(Br)c(NCCc3cnc[nH]3)n2)c1)N1CCCC1 | 51.2 | 33.8 | 113 (inactive) | 109 (inactive) |
| CCCCCC(O)C=CC=CCC=CCCCCCCC(=O)O (stereo not drawn) | 99.9 | 104 | 99.2 (inactive) | 94.6 (inactive) |
| O=c1cc(-c2ccccc2)oc2cc(O)c(O)c(O)c12 [Baicalein] | 98.9 ± 2.6 | 92.95 ± 0.67 | 93.3 (inactive) | 99.6 (inactive) |
| COCC(=O)NCC=Cc1ccc2ncnc(Nc3ccc(Oc4ccc(C)nc4)c(C)c3)c2c1 | 76.8 | 94.9 | 98.3 (inactive) | 158 (active) |
| COc1cc(OC)cc(-c2cc3cnc(N)nc3nc2NC(=O)NC(C)(C)C)c1 | 84.2 | 90.4 | 101 (inactive) | 139 (inactive) |
| CCN(CC)C(=S)SSC(=S)N(CC)CC [Disulfiram] | 93.4 ± 1.7 | 39 ± 4.7 | 123 (active) | 116 (inactive) |
| Cn1c(=O)c2[nH]c(-c3ccc(S(=O)(=O)O)cc3)nc2n(C)c1=O [8-(p-Sulfophenyl)theophylline] | 101 | 109 | 93.8 (inactive) | 89 (inactive) |

| SMILES | cell number (HCC1569 [1]) | cell number (TDF [2]) | H1.0 immunofluorescence intensity (TDF [3]) | H1.0 immunofluorescence intensity (HCC1569 [4]) |
| --- | --- | --- | --- | --- |
| Cn1c(=O)[nH]c2ncn(C)c2c1=O [1,7-Dimethylxanthine] | 102 | 98.9 | 88 (inactive) | 85.7 (inactive) |
| Brc1c(Br)c(Br)c2[nH]cnc2c1Br [4,5,6,7-tetrabromo-1H-benzimidazole] | 69.9 | 71.5 | 111 (inactive) | 103 (inactive) |
| O=C(ON1C(=O)CCC1=O)N1CCN(C(c2ccc(Cl)cc2)c2ccc(Cl)cc2)CC1 | 77.8 | 82.1 | 112 (inactive) | 126 (inactive) |
| CC(C)c1cc(/C=C(\C#N)C(=O)NCCCc2ccccc2)cc(C(C)C)c1O | 89.5 | 81.8 | 97.9 (inactive) | 141 (active) |
| N#Cc1c(-c2ccccc2)cc(-c2cc(Br)ccc2O)[nH]c1=O [PIM1 Kinase Inhibitor II] | 103 | 105 | 93.5 (inactive) | 114 (inactive) |
| CC(C)(CN1C(=O)C(Cl)=C(Cl)C1=O)CN1C(=O)C(Cl)=C(Cl)C1=O | 86.4 | 101 | 89.8 (inactive) | 124 (inactive) |
| COc1ccccc1N1CCN(CCCCNS(=O)(=O)c2cccc3c(N(C)C)cccc23)CC1.O=C(O)C=CC(=O)O [Cortexolone maleate] | 85.1 | 99.8 | 117 (inactive) | 131 (inactive) |
| CCCCCC(=O)CCC1C(O)CC(O)C1CC=CCCCC(=O)O (stereo not drawn) [13,14-Dihydro-15-keto-prostaglandin F2a] | 99.9 | 94 | 90.1 (inactive) | 98.2 (inactive) |
| CC(CN1c2ccccc2Sc2ccccc21)N(C)C.Cl (stereo not drawn) | 105 | 105 | 110 (inactive) | 112 (inactive) |
| CCCCCCCCCCCCCCC(=O)O [Pentadecanoic acid] | 99 | 92.6 | 105 (inactive) | 107 (inactive) |
| NC(=O)c1cccc(NC(=O)/C=C/c2c[nH]c3ccccc23)c1 [(E)-3-(3-(1H-indol-3-yl)acrylamido)benzamide] | 97.9 | 103 | 88 (inactive) | 118 (inactive) |
| CC(N)=O [Acetamide] | 113 | 103 | 111 (inactive) | 106 (inactive) |
| CC(C)CC(NC(=O)C(O)C(N)Cc1ccccc1)C(=O)O.Cl (stereo not drawn) [Epibestatin hydrochloride] | 105 | 96.3 | 91.8 (inactive) | 100 (inactive) |
| CCCCCC=CCC1OC1CC=CCC=CCCCC(=O)O (stereo not drawn) [11,12-Epoxyeicosatrienoic acid] | 104 | 110 | 93.8 (inactive) | 97.7 (inactive) |
| NC(N)=NCc1cccc(I)c1.NC(N)=NCc1cccc(I)c1.O=S(=O)(O)O [m-Iodobenzylguanidine hemisulfate] | 109 | 98.8 | 98.1 (inactive) | 98.4 (inactive) |
| COc1ccc(C2CNC(=O)C2)cc1OC1CCCC1 (stereo not drawn) [Rolipram] | 101 ± 1.8 | 108 ± 4.6 | 91.5 (inactive) | 110 (inactive) |
| CCCCCCCCCCCCCCCCCCC(=O)O [Nonadecanoic acid] | 96.7 | 102 | 101 (inactive) | 98 (inactive) |
| Cl.NC1(C(=O)O)CC1 [1-Aminocyclopropanecarboxylic acid hydrochloride] | 100 | 102 | 96.5 (inactive) | 100 (inactive) |
| COc1ccc(-c2cc(=O)c3c(O)c(OC)c(OC)cc3o2)cc1O | 68.2 | 80.2 | 102 (inactive) | 139 (inactive) |
| CSc1nc(N)c2ncn(C3OC(COP(=O)([O-])OP(=O)([O-])OP(=O)([O-])[O-])C(O)C3O)c2n1.[Na+].[Na+].[Na+].[Na+] (stereo not drawn) [2-Methylthioadenosine triphosphate tetrasodium] | 102 | 109 | 93 (inactive) | 95.7 (inactive) |
| CC(=O)OCC1(O)CC23CCC4c5ccoc5CCC4(C)C2CCC1C3 (stereo not drawn) [Cafestol acetate] | 103 | 98.6 | 97.6 (inactive) | 98.4 (inactive) |
| COc1ccc(C(=O)Nc2c(Cl)cncc2Cl)cc1OC1CCCC1 | 102 | 93.3 | 91 (inactive) | 106 (inactive) |
| O=C1CN(/N=C/c2ccc(-c3ccc([N+](=O)[O-])cc3)o2)C([O-])=N1.[Na+] | 93.8 | 104 | 97.3 (inactive) | 111 (inactive) |
| CCCCCCCCCCCCCCCCCC(=O)O [Octadecanoic acid] | 102 | 101 | 104 (inactive) | 95.3 (inactive) |
| O=C(O)c1cc(O)ccc1O [Gentisic acid] | 104 | 100 | 98.5 (inactive) | 93.5 (inactive) |
| NC(CCCP(=O)(O)O)C(=O)O (racemic) | 103 | 105 | 94 (inactive) | 93.7 (inactive) |
